# Experimental data as given in article PMC7862700, “An all-to-all approach to the identification of sequence-specific readers for epigenetic DNA modifications on cytosine”.
# How the values were obtained:
# Assay in all cases: DAPPL (digital affinity profiling via proximity ligation, sequencing); 10 mM Tris-HCl pH 7.5, 50 mM NaCl, 1 mM DTT, 4% glycerol, room temperature, 30 min; GST-TFs on glutathione beads, 16-mer random dsDNA library, 0.1% formaldehyde crosslink after washing; high values mean tight binding
# Details in all cases: protein: recombinant; tags: N-terminal GST; dsDNA, one strand shown
# ELK1 = biological target: T1, ELK1 (Homo sapiens, UniProt P19419 1-428)
# T1 sequence: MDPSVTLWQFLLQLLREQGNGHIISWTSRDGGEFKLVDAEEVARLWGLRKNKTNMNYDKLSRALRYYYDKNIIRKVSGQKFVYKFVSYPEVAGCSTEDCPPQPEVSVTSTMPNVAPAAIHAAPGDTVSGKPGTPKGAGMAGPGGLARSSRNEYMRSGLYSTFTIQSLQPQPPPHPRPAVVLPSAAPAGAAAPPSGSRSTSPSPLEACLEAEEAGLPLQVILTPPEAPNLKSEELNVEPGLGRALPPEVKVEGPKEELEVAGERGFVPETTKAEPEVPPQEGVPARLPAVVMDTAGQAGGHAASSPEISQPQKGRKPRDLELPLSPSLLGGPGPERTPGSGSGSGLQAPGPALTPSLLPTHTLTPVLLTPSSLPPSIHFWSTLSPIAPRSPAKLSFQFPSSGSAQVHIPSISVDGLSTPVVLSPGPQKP
# Method in brief: (§1)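 After expression in yeast as GST fusions, human transcription factors were bound to glutathione beads, DNA-barcoded and mixed with a tag-only sample. The pools were incubated with 200 nmole of a 16-mer random double-stranded DNA library in Tris/NaCl/DTT/glycerol buffer (30 min, room temperature), washed and crosslinked with 0.1% formaldehyde. Proximity ligation with BsaI/T4 ligase ran for 1 h at 37 °C, before PCR amplification and sequencing on an Illumina NextSeq500. Binding signal is a hexamer's read frequency for a factor divided by its frequency for the tag-only sample.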
# GABPA = biological target: T2, GABPA (Homo sapiens, UniProt Q06546 1-454)
# T2 sequence: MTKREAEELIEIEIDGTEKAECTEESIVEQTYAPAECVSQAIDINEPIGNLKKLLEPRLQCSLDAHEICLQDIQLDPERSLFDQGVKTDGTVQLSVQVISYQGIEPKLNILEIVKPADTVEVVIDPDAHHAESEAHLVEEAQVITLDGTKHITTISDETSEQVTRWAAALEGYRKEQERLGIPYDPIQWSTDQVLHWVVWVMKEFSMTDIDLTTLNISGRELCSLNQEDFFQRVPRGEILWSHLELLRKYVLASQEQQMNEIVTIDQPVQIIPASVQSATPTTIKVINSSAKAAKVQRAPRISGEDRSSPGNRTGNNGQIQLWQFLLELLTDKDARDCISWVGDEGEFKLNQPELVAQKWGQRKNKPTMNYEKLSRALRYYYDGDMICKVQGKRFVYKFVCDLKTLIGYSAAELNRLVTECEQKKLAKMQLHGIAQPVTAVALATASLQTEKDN
# Method in brief: as §1
# ERG = biological target: T3, ERG (Homo sapiens, UniProt P11308 1-479)
# T3 sequence: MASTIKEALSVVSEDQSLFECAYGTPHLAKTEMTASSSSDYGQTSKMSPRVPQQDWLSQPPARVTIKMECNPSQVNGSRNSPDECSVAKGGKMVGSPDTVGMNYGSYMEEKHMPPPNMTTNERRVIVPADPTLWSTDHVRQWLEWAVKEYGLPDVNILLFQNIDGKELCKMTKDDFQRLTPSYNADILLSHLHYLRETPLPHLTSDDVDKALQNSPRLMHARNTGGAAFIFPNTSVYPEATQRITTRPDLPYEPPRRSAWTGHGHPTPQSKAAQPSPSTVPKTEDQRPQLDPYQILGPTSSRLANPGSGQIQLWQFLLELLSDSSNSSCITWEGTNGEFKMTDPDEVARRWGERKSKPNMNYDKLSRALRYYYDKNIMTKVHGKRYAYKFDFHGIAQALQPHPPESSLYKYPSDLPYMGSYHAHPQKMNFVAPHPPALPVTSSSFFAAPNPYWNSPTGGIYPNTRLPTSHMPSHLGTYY
# Method in brief: as §1
# ELF1 = ELF1 (Homo sapiens, UniProt P32519 1-619)
# Method in brief: as §1
# SPIB = SPIB (Homo sapiens, UniProt Q01892 1-262)
# Method in brief: as §1
# ELK3 = biological target: T4, ELK3 (Homo sapiens, UniProt P41970 1-407)
# T4 sequence: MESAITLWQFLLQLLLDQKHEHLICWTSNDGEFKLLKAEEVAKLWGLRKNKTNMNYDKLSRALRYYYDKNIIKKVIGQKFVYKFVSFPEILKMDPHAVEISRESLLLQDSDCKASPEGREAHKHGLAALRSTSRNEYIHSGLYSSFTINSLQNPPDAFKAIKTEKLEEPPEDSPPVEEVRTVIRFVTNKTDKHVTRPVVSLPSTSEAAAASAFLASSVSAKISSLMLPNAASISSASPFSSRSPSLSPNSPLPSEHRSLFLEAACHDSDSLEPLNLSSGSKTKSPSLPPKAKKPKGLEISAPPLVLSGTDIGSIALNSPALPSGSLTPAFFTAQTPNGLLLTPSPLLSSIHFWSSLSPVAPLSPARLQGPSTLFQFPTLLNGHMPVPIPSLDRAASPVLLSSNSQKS
# Method in brief: as §1
# ETV5 = ETV5 (Homo sapiens, UniProt P41161 1-510)
# Method in brief: as §1
# SPIC = biological target: T5, SPIC (Homo sapiens, UniProt Q8N5J4 1-248)
# T5 sequence: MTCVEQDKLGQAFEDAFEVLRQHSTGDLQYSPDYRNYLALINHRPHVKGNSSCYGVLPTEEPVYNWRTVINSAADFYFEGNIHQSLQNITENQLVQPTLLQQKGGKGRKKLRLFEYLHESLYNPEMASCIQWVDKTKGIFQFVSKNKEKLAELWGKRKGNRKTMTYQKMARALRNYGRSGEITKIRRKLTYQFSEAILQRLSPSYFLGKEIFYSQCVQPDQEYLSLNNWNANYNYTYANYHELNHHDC
# Method in brief: as §1
# ELF4 = ELF4 (Homo sapiens, UniProt Q99607 1-663)
# Method in brief: as §1
# ELK4 = biological target: T6, ELK4 (Homo sapiens, UniProt P28324-2 1-405)
# T6 sequence: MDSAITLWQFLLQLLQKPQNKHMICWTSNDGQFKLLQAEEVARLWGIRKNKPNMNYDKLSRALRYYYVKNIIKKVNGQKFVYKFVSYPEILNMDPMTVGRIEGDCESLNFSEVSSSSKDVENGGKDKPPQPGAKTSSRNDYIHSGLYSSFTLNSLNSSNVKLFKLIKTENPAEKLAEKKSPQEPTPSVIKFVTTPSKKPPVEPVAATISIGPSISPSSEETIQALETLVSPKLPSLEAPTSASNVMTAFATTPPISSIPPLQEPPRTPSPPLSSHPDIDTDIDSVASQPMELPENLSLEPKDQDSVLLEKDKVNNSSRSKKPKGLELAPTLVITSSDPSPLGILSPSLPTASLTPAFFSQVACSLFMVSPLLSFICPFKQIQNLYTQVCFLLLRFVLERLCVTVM
# Method in brief: as §1
# ELF3 = biological target: T7, ELF3 (Homo sapiens, UniProt P78545 1-371)
# T7 sequence: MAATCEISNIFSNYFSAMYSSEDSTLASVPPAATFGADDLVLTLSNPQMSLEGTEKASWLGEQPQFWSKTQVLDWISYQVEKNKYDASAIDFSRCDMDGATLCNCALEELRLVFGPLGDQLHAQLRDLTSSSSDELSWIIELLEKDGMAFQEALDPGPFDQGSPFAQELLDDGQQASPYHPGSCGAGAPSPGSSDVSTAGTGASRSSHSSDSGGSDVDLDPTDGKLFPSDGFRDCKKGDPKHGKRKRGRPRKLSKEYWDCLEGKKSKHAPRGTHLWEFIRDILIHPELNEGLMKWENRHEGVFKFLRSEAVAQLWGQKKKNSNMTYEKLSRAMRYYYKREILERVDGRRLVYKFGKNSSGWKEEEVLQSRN
# Method in brief: as §1
# ERF = biological target: T8, ERF (Homo sapiens, UniProt P50548 1-548)
# T8 sequence: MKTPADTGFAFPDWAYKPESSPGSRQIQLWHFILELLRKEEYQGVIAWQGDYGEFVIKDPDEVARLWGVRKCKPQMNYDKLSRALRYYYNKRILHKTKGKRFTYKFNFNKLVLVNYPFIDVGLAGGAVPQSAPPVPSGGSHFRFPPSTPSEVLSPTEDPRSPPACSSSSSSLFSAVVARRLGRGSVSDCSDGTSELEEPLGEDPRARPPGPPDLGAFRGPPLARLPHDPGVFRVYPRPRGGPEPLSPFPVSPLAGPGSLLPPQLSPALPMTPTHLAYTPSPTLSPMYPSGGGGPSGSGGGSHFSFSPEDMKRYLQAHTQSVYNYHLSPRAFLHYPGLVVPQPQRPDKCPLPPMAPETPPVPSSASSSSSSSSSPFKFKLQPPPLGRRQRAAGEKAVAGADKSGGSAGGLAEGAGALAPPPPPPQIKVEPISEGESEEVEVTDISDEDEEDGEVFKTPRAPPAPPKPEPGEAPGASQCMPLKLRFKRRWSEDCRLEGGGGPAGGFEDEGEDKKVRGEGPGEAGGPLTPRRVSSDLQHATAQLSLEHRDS
# Method in brief: as §1
# ETV3L = biological target: T9, ETV3L (Homo sapiens, UniProt Q6ZN32 1-361)
# T9 sequence: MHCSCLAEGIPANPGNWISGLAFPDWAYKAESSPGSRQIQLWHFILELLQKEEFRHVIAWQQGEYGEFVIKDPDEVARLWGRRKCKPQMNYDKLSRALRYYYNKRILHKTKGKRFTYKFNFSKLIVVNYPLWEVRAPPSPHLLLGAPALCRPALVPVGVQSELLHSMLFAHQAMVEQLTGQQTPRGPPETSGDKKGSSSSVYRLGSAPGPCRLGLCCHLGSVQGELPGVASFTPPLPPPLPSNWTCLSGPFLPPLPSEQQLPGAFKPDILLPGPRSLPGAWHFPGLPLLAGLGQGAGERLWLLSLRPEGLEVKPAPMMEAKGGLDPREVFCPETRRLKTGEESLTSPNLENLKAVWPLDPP
# Method in brief: as §1
# ETS2 = biological target: T10, ETS2 (Homo sapiens, UniProt P15036 1-469)
# T10 sequence: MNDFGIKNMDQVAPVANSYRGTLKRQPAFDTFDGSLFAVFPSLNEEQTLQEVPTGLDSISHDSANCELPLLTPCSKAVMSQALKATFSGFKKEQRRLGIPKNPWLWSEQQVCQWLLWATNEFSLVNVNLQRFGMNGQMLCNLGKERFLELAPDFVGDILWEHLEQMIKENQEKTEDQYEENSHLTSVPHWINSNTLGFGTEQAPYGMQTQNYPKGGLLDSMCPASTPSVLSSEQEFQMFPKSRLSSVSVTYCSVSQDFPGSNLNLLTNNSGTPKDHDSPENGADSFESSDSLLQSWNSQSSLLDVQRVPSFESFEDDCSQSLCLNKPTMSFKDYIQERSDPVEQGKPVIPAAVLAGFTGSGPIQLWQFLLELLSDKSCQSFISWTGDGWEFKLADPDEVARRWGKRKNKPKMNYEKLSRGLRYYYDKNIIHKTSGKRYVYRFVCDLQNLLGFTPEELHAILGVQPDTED
# Method in brief: as §1
# ETV7 = biological target: T11, ETV7 (Homo sapiens, UniProt Q9Y603 1-341)
# T11 sequence: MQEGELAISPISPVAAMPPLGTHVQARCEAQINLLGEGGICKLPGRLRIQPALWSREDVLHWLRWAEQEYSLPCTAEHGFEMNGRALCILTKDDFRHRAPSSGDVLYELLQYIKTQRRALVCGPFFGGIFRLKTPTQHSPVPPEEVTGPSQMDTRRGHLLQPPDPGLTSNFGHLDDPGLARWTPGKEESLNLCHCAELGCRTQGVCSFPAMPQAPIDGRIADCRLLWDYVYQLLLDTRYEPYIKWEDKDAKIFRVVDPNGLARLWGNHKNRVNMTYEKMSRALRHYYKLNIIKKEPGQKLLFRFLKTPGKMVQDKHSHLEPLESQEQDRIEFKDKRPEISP
# Method in brief: as §1
# ETV3 = biological target: T12, ETV3 (Homo sapiens, UniProt P41162-2 1-143)
# T12 sequence: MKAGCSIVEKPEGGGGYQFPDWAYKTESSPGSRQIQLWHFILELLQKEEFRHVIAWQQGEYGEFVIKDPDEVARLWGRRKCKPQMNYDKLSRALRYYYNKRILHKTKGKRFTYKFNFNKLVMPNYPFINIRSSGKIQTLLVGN
# Method in brief: as §1
# ETV6 = ETV6 (Homo sapiens, UniProt P41212 1-452)
# Method in brief: as §1
# Chain of ETV6 (P41212 whole entry): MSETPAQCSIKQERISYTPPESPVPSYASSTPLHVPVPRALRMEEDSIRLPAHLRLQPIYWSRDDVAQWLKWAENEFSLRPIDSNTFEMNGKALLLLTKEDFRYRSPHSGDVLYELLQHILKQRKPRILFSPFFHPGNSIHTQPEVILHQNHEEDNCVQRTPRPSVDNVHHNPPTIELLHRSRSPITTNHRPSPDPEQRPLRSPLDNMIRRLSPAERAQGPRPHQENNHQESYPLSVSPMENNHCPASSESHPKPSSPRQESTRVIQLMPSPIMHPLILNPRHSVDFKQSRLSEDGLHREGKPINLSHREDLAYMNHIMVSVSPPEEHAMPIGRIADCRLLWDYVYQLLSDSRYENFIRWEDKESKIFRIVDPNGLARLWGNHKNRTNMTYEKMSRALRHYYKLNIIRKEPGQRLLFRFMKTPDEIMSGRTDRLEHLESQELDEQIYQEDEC
# Chain of ELF1 (P32519 whole entry): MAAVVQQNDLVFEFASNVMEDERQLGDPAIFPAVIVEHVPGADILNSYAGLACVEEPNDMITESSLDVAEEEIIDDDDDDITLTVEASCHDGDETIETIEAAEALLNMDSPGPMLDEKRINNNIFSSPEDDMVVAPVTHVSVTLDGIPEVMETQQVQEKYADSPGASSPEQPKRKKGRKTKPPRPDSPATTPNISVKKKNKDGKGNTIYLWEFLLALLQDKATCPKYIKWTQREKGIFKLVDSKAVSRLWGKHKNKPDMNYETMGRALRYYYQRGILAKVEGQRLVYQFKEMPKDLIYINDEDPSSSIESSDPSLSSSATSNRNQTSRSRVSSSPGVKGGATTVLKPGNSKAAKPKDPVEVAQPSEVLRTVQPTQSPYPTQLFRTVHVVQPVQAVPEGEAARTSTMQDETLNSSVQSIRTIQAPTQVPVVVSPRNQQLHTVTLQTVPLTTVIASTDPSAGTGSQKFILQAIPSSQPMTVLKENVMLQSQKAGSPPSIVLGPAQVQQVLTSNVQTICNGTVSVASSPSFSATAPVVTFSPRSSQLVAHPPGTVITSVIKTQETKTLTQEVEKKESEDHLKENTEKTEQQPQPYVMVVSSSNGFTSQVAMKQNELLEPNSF
# Chain of SPIB (Q01892 whole entry): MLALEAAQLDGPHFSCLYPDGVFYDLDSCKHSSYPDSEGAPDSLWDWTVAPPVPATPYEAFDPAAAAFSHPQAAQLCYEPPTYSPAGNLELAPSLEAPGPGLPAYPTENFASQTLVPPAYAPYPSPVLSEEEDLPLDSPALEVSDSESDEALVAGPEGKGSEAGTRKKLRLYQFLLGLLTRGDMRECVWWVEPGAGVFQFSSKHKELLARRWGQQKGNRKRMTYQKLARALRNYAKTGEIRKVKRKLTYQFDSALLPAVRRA
# Chain of ETV5 (P41161 whole entry): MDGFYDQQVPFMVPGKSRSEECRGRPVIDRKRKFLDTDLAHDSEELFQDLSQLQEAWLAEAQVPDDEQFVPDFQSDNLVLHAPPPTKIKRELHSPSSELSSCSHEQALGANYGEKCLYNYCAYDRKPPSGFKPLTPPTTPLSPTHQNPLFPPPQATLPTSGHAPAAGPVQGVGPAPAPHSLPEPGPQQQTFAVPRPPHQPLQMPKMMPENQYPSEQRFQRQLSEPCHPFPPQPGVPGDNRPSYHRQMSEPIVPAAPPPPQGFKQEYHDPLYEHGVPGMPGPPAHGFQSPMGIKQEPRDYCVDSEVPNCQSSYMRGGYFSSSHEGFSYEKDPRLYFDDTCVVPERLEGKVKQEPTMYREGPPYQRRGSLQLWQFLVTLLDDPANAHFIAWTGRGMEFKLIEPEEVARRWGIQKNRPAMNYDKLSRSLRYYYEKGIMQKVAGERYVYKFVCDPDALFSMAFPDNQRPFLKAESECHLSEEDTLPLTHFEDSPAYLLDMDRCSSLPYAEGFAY
# Chain of ELF4 (Q99607 whole entry): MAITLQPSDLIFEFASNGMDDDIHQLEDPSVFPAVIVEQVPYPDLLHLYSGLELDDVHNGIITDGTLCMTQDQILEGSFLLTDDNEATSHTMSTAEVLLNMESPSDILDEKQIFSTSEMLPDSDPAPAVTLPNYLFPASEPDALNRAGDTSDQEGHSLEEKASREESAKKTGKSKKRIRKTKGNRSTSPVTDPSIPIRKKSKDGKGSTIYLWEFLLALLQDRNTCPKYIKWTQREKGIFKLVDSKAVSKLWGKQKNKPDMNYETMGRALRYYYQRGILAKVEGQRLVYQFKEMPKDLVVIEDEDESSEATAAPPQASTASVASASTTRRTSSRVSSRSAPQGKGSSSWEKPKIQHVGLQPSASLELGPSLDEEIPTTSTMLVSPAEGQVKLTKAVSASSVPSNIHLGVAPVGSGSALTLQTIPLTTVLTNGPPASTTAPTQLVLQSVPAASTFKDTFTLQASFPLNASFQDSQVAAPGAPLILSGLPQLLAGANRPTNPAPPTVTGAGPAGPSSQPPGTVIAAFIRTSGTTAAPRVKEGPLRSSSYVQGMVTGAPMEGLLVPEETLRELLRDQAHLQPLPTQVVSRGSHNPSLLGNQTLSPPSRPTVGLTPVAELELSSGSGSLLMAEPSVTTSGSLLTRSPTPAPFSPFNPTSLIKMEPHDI
sequence,measurement,setting,value
ACTGGT,binding signal,ELK1,"1.06 fold enrichment (6-mer frequency, TF over GST control)"
same,binding signal,GABPA,"1.08 fold enrichment (6-mer frequency, TF over GST control)"
same,binding signal,ERG,"1.07 fold enrichment (6-mer frequency, TF over GST control)"
same,binding signal,ELF1,"1.13 fold enrichment (6-mer frequency, TF over GST control)"
same,binding signal,SPIB,"1.08 fold enrichment (6-mer frequency, TF over GST control)"
same,binding signal,ELK3,"1.08 fold enrichment (6-mer frequency, TF over GST control)"
same,binding signal,ETV5,"1.02 fold enrichment (6-mer frequency, TF over GST control)"
same,binding signal,SPIC,"1.07 fold enrichment (6-mer frequency, TF over GST control)"
same,binding signal,ELF4,"1.07 fold enrichment (6-mer frequency, TF over GST control)"
same,binding signal,ELK4,"1.06 fold enrichment (6-mer frequency, TF over GST control)"
same,binding signal,ELF3,"1.06 fold enrichment (6-mer frequency, TF over GST control)"
same,binding signal,ERF,"1.03 fold enrichment (6-mer frequency, TF over GST control)"
same,binding signal,ETV3L,"1.07 fold enrichment (6-mer frequency, TF over GST control)"
same,binding signal,ETS2,"1.03 fold enrichment (6-mer frequency, TF over GST control)"
same,binding signal,ETV7,"1.05 fold enrichment (6-mer frequency, TF over GST control)"
same,binding signal,ETV3,"1.06 fold enrichment (6-mer frequency, TF over GST control)"
same,binding signal,ETV6,"1.08 fold enrichment (6-mer frequency, TF over GST control)"
